An excerpt weighted towards active compounds, which were near 19% of everything screened.
HT1080 IDH1KD tx: kills HT-1080 cells with IDH1 knockdown; HT-1080 IDH1 knockdown viability, ATP luminescence, 48 h; Potency, µM (top dose mostly 46.1 µM), inactives show at the highest dose activity, negative = toxicity, usual class: cytotoxic; 2% of 360,000 active;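 note: potency is the fitted concentration of half-maximal effect; 0% = DMSO wells and -100% = cell-free medium wells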
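Cytotoxicity counter-line: IDH1KD HT-1080, 48 h, CellTiter-Glo. Curves classed by r2, magnitude and activity.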
DT40 TDP1 no CPT: qHTS for Inhibitors of human tyrosyl-DNA phosphodiesterase 1 (TDP1): qHTS in cells in absence of CPT. DT40 Tdp1-/- hTDP1 cells, no CPT, ATP luminescence, 48 h. Potency, µM (highest dose often 46.2 µM), for the others: at the top dose activity change, negative = growth inhibition, usual class: inhibitors. 15% of 420,000 active. AID 686978, 2013; note: potency is the fitted concentration of half-maximal effect; nearly all actives have a fitted effect of over 55% in size
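Stably hTDP1-transfected Tdp1-null chicken DT40 cells were treated with library compounds minus camptothecin and grown for at least 48 hr at 37 °C, after which cellular ATP was quantified by luminescence.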
HT1080NT lethal: kills 2HG-producing HT-1080-NT fibrosarcoma cells. 1.6% of 360,000 active. Potency, µM (titrated, usually from 46.1 µM), for inactives: at the top dose activity, negative = less viability, most hits filed as cytotoxic. HT-1080-NT fibrosarcoma viability, CellTiter-Glo ATP luminescence, 48 h;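 note: NT is the 2HG producing partner of a matched IDH1 knockdown line; potency is the fitted concentration of half-maximal effect; 0% = DMSO-treated cells and -100% = media-only wells without cells; nearly all actives have a fitted effect of over 55% in size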
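750 cells/well, RPMI + 5% FBS; 2 h settle, compound pin-transfer, 48 h at 37 degrees C. CellTiter-Glo 10 min RT, luminescence. Normalized to DMSO and media-only wells.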
DT40 TDP1 CPT: growth inhibition of DT40 Tdp1-/-;hTDP1 cells with camptothecin (screen for TDP1 inhibitors) | chicken DT40 Tdp1-/-;hTDP1 cells + 20 nM CPT, ATP luminescence, 48 h | Potency, µM (series often up to 46.2 µM), for inactives: at the top dose activity change, negative = growth inhibition, most hits filed as inhibitors | 12% of 420,000 active; note: potency is the fitted concentration of half-maximal effect; nearly all actives have a fitted effect of over 55% in size
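Cell growth measured by CellTiter-Glo luminescence after a minimum 48 h, 37 C compound exposure with 20 nM CPT in Tdp1-knockout DT40 cells stably expressing hTDP1, seeded 400/well; qHTS titration format.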
IL1B secr inh: inhibitors of inflammasome signaling (IL-1 beta secretion); AID 743279; activity change, % at 57.5 µM; 4.7% of 360,000 active; THP-1 LPS/ATP IL-1B secretion, AlphaLISA, 16 h; stronger effect = lower value; in the data active = activity change below about -50%; inconclusive = mostly about -30% to -49%
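Secreted IL-1B measured by AlphaLISA bead assay after 16 h compound exposure of THP-1 cells; compounds (final up to 57.5 uM) added 1 h before LPS (250 ng/mL) and ATP (1.25 mM) stimulation; lower signal means less secretion.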
* marks the source's active call; other numbers are inactive results. Unless noted, calls come from the whole dose curve; as a rule, active = well fitted curve in the direction sought with a large enough effect; inconclusive = small, poorly fitted or top-dose-only effect, or another doubt; inactive = no such curve, though single readings can be large; an effect the other way counts as inactive or inconclusive. Unless noted, % is set by controls: 0 for no effect and ±100 for the full control effect.

What do the screens show for `Cc1cc(C)cc(C(=O)N2CCN(c3ccccn3)CC2)c1`?
HT1080 IDH1KD tx: 8.1%; DT40 TDP1 no CPT: -4.4%; HT1080NT lethal: 7.2%; DT40 TDP1 CPT: 6.3%; IL1B secr inh: 11.8

How did Cc1ccccc1-n1nc2c(c1NC(=O)c1c(-c3ccccc3Cl)noc1C)CSC2 do in these assays?
HT1080 IDH1KD tx: -16.5%; DT40 TDP1 no CPT: 20.6µM*; HT1080NT lethal: -0.5%; DT40 TDP1 CPT: -30.0%; IL1B secr inh: -6.2

What do the screens show for `O=C(c1cccc(-n2cccc2)c1)N1CCN(S(=O)(=O)c2c(F)cccc2F)CC1`?
HT1080 IDH1KD tx: -5.0%; DT40 TDP1 no CPT: -18.0%; HT1080NT lethal: -10.9%; DT40 TDP1 CPT: inconclusive; IL1B secr inh: 1.2

How did CC1(Cc2ccccc2OC(F)(F)F)C(=O)Nc2c(Cl)ccc(Cl)c21 (stereo not drawn) do in these assays?
HT1080 IDH1KD tx: -21.4%; DT40 TDP1 no CPT: 23.1µM*; HT1080NT lethal: inconclusive; DT40 TDP1 CPT: 16.4µM*; IL1B secr inh: 22.3

What do the screens show for `Cn1c(=O)c(/C=C/c2ccccc2)nc2ccccc21`?
HT1080 IDH1KD tx: -5.3%; DT40 TDP1 no CPT: 16.4µM*; HT1080NT lethal: -4.6%; DT40 TDP1 CPT: inconclusive; IL1B secr inh: -2.1

Results for COC(=O)/C=C/c1ccc2c(c1)S(=O)(=O)N(C1CCCC1)[C@H]2CC(=O)OC ?
DT40 TDP1 no CPT: inconclusive; DT40 TDP1 CPT: 0.631µM*

Results for C=CCN(c1ccccc1)S(=O)(=O)c1cccc(C(=O)Nc2cccc(C)n2)c1 ?
HT1080 IDH1KD tx: -11.2%; DT40 TDP1 no CPT: 23.1µM*; HT1080NT lethal: 0.2%; DT40 TDP1 CPT: 18.4µM*; IL1B secr inh: -14.8

How did Cc1cccc(C(=O)NCCNC(=O)c2cccc(C)c2)c1 do in these assays?
HT1080 IDH1KD tx: -3.8%; DT40 TDP1 no CPT: 29.1µM*; HT1080NT lethal: 1.8%; DT40 TDP1 CPT: -17.5%; IL1B secr inh: 74.1

Results for CCCNC(=O)C1(C)CCN(Cc2cc(-c3ccccc3)on2)C1 (stereo not drawn) ?
HT1080 IDH1KD tx: 1.6%; DT40 TDP1 no CPT: 14.6µM*; HT1080NT lethal: -0.8%; DT40 TDP1 CPT: inconclusive; IL1B secr inh: -2.5

Results for C[C@@H]1CN([C@H](C)CO)C(=O)c2cc(NC(=O)Nc3ccc(C(F)(F)F)cc3)ccc2O[C@H]1CN(C)C(=O)Nc1ccc(F)cc1 ?
HT1080 IDH1KD tx: inconclusive; DT40 TDP1 no CPT: inconclusive; HT1080NT lethal: -29.6%; DT40 TDP1 CPT: inconclusive; IL1B secr inh: -61.5*

Results for COc1ccc(CNC(=O)Cc2c(C)c3ccc(O)cc3oc2=O)cc1 ?
DT40 TDP1 no CPT: -2.0%; DT40 TDP1 CPT: 3.3%

How did Cc1ccc(N2CC(NC(=O)C(=O)c3c[nH]c4ccccc34)CC2=O)cc1 (stereo not drawn) do in these assays?
DT40 TDP1 no CPT: -28.9%; DT40 TDP1 CPT: -5.8%

What do the screens show for `CSc1ccc(CN2CCC(C)(Oc3cccc(Cl)c3)C2)cc1` (stereo not drawn)?
HT1080 IDH1KD tx: 3.0%; DT40 TDP1 no CPT: inconclusive; HT1080NT lethal: -3.1%; DT40 TDP1 CPT: inconclusive; IL1B secr inh: 7.9

How did Cc1ccc2nc(-c3cccc(Br)c3)c(CC3CCCCC3)n2c1 do in these assays?
HT1080 IDH1KD tx: -18.0%; DT40 TDP1 no CPT: inconclusive; HT1080NT lethal: -4.0%; DT40 TDP1 CPT: inconclusive; IL1B secr inh: -5.3

How did COc1ccccc1N1CCN(c2ccc3c(c2)S(=O)(=O)c2cccc(C(=O)NCc4cccc(F)c4)c2C3=O)CC1 do in these assays?
HT1080 IDH1KD tx: -9.8%; DT40 TDP1 no CPT: 1.64µM*; HT1080NT lethal: -11.7%; DT40 TDP1 CPT: inconclusive; IL1B secr inh: -10.1

What do the screens show for `CCC(=O)c1ccc(OCC(=O)Nc2cc(S(=O)(=O)N3CCCCC3)ccc2N2CCN(CC)CC2)cc1`?
HT1080 IDH1KD tx: inconclusive; DT40 TDP1 no CPT: 18.4µM*; HT1080NT lethal: -27.2%; DT40 TDP1 CPT: inconclusive; IL1B secr inh: -16.0

How did O=C(Nc1ccccc1C(F)(F)F)N1CC=C(c2c[nH]c3ccccc23)CC1 do in these assays?
DT40 TDP1 no CPT: 25.9µM*; DT40 TDP1 CPT: 20.6µM*

Results for Cc1cc(C)c(S(=O)(=O)/N=C2/C=C(SCC(=O)O)C(=O)c3ccccc32)cc1C ?
HT1080 IDH1KD tx: inconclusive; DT40 TDP1 no CPT: 1.84µM*; HT1080NT lethal: inconclusive; DT40 TDP1 CPT: 1.84µM*; IL1B secr inh: inconclusive

Bioassay records from PubChem BioAssay.
